Hits are enriched below; roughly 17% of the tested compounds scored in any of these assays.
DT40 TDP1 CPT – growth inhibition of DT40 Tdp1-/-;hTDP1 cells with camptothecin (screen for TDP1 inhibitors); AID 686979; Potency, µM (top dose mostly 46.2 µM), for inactives: at the highest dose activity change, negative = growth inhibition, hits mostly inhibitors; actives 12% (n = 420,000); chicken DT40 Tdp1-/-;hTDP1 cells + 20 nM CPT, ATP luminescence, 48 h; also: % is scaled to controls: 0 for no effect and ±100 for the full control effect; nearly all actives have a fitted effect of over 55% in size
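Chicken DT40 Tdp1-/- cells stably complemented with human TDP1 were seeded at 400 cells/well in medium containing 20 nM camptothecin, exposed to pin-transferred compounds, and grown at 37 °C for at least 48 hr. Viability was read as ATP luminescence.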
TDP1 cell noCPT – qHTS for Inhibitors of human tyrosyl-DNA phosphodiesterase 1 (TDP1): qHTS in cells in absence of CPT; DT40 Tdp1-/- hTDP1 cells, no CPT, ATP luminescence, 48 h; Potency, µM (highest dose often 46.2 µM), inactives show top-dose activity change, negative = growth inhibition, most hits filed as inhibitors; actives 15% (n = 420,000); AID 686978, 2013; also: % is scaled to controls: 0 for no effect and ±100 for the full control effect; nearly all actives have a fitted effect of over 55% in size
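DT40 Tdp1-/-;hTDP1 cells, no CPT (DMSO vehicle only), 400 cells/well; compounds pin-transferred; ≥48 hr, 37 °C; CellTiter-Glo 30 min RT dark, luminescence read.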
HT1080 IDH1KD tx – kills HT-1080 cells with IDH1 knockdown. HT-1080 IDH1 knockdown viability, ATP luminescence, 48 h. AID 686971. Potency, µM (titrated, usually from 46.1 µM), for the others: top-dose activity, negative = toxicity, most hits filed as cytotoxic. actives 2% (n = 360,000);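 also: 0% = DMSO wells and -100% = cell-free medium wells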
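Assay cells: HT-1080 with IDH1 knockdown, 750 per well, RPMI/5% FBS. Exposure: 48 h at 37 °C following 2 h pre-incubation. Read: CellTiter-Glo luminescence; fitted concentration-response, curve class assigned.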
HepG2 viability – counter-screen for TGF-b inhibitors: cytotoxicity in HepG2 cells | HepG2 CAGA-GFP viability, ATP luminescence, 18 h | actives 0.76% (n = 410,000) | Potency, µM (highest dose often 46.1 µM), inactives show at the top dose activity change, negative = cytotoxicity, actives largely listed as cytotoxic
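CellTiter-Glo luminescence gave cytotoxicity after 18 hours at 37 degrees C. The cells were HepG2 CAGA-GFP in 1% FBS DMEM, stimulated with 500 pg/mL TGF-beta after compound addition. %Activity was normalised to no-cell wells (complete cell-killing) and DMSO (no toxicity), and curves were fitted and classified.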
HT1080-NT tox – kills 2HG-producing HT-1080-NT fibrosarcoma cells | Potency, µM (highest dose often 46.1 µM), without a hit: top-dose activity, negative = less viability, usual class: cytotoxic | AID 686970 | HT-1080-NT fibrosarcoma viability, CellTiter-Glo ATP luminescence, 48 h | actives 1.6% (n = 360,000);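 also: NT is the 2HG producing partner of a matched IDH1 knockdown line; 0% = DMSO-treated cells and -100% = media-only wells without cells; nearly all actives have a fitted effect of over 55% in size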
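Luminescent CellTiter-Glo readout after 48 hours of compound exposure at 37 degrees C defined viability of HT-1080-NT cells. Activity was normalized to DMSO wells and cell-free media wells; concentration-response curves were fitted and assigned curve classes.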
TGFb SMAD3 inh – blocks TGF-b signaling | actives 1.2% (n = 410,000) | Potency, µM (titrated, usually from 46.1 µM), for the others: at the highest dose activity, negative = inhibition, usual class: inhibitors | HepG2 CAGA-GFP TGF-b/SMAD3 reporter, GFP fluorescence, 18 h; TGF-beta stimulated, 500 pg/mL final; also: % is scaled to controls: 0 for no effect and ±100 for the full control effect; nearly all actives have a fitted effect of over 65% in size
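Read-out: total well GFP (ex488/em500-530) summed from mean per-cell fluorescence. Cells: HEPG2 CAGA-GFP, 1% FBS DMEM, 18 h at 37 degrees C with 500 pg/mL final TGF-beta. Unstimulated wells served as the full-inhibition control; stimulated DMSO wells = 0%.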
Starred values were filed as active, the others as inactive; ? = inconclusive; / = not tested or not shown. Calls follow the shape of the dose curve; as a rule, active = well fitted curve in the direction sought with a large enough effect; inconclusive = small, poorly fitted or top-dose-only effect, or another doubt; inactive = no such curve, though single readings can be large; an effect the other way counts as inactive or inconclusive. Potency is read from the fitted curve at half-maximal effect.

SMILES	DT40 TDP1 CPT	TDP1 cell noCPT	HT1080 IDH1KD tx	HepG2 viability	HT1080-NT tox	TGFb SMAD3 inh
CCCOc1ccc(C2C(=O)N(C3CCCCCC3)CC(=O)N2C(C)C)cc1OC (stereo not drawn)	?	?	/	-6%	/	-1%
COc1cc(OC)c(NC(=O)CSc2cc(=O)n(C)c3ccc(Cl)cc23)cc1Cl	-20%	?	/	-19%	/	0%
CCCCN(C)CCCNC(=O)Cn1ncc2c3ccccc3n(Cc3ccccc3F)c2c1=O	13µM*	13µM*	/	-2%	/	4%
Nc1sc(-c2ccccc2)n[n+]1Cc1cccc2cccnc12	?	23µM*	-14%	-127%	0%	?
O=C(Nc1ccccc1Oc1ccccc1)c1cccc([N+](=O)[O-])c1	-18%	?	-1%	2%	-1%	10%
Cc1ccccc1CN1CCc2cc([N+](=O)[O-])ccc21	?	18µM*	-13%	13µM*	-2%	-18%
COc1ccccc1C(=O)Nc1ccc2c(c1)CCCN2C(=O)c1cccs1	?	21µM*	?	-54%	?	-12%
Cc1cc(OCC(=O)NCC2CCC(C(=O)O)CC2)c2c(C)c(C)c(=O)oc2c1 (stereo not drawn)	-1%	0%	-7%	-31%	0%	-28%
O=C(NCc1cccnc1)c1cc(C2CCCCN2C(=O)c2ccc3ccccc3c2)on1 (stereo not drawn)	?	?	0%	-18%	-6%	0%
COc1ccccc1COn1c(=O)c(-c2ccco2)[n+]([O-])c2ccccc21	15µM*	18µM*	6%	-1%	5%	-10%
Nc1c(Br)cc(Br)c2cccnc12	/	/	/	8%	/	0%
Cc1[nH]c2ccccc2c1CCN(Cc1cccnc1)C(=S)Nc1ccc(F)cc1	16µM*	16µM*	-8%	-28%	-1%	-14%
CN(CCC#N)C(=O)COC(=O)c1ccc(Cl)c(S(N)(=O)=O)c1	8%	8%	15%	-7%	17%	-9%
CC(=O)N1CCN=C1SCc1cccc(C)c1	-20%	-20%	0%	-10%	2%	1%
CCN(CC)c1cc2c(cc1F)c(=O)c(S(=O)(=O)c1ccccc1)cn2C	-28%	?	/	4%	/	-2%
N#CC1=C(S)N(c2ccccc2)C(c2ccco2)NC1=O (stereo not drawn)	1%	-6%	9%	9%	12%	-1%
CCCC(=O)NCc1cc(-c2nn(C)c(=O)c3ccccc23)ccc1C	-28%	-12%	7%	-18%	14%	12%
Oc1cc(OCc2ccccc2)ccc1-c1[nH]ncc1-c1ccccc1	10µM*	12µM*	23µM*	20µM*	16µM*	?

Bioassay records deposited in PubChem BioAssay by National Center for Advancing Translational Sciences (NCATS).
